Measured values taken from PubChem BioAssay (NCATS).
Records with an inconclusive call do not appear. Calls of active or inactive are those of the source. The call rests on the fitted dose curve; in most records, active means well fitted inhibition curve with a large enough effect; inconclusive means small, poorly fitted or top-dose-only effect; inactive means flat fitted curve, though single readings scatter.

These molecules were tested against Dual specificity protein kinase CLK4 (Homo sapiens) (UniProt Q9HAZ1) (assay: qHTS Assay for Inhibitors of CDC-like Kinase 4 (Kinase-Glo Assay) (AID 1770; further: nearly all actives have a fitted effect of over 65% in size)). Settings: recombinant Clk4, Kinase-Glo ATP depletion luminescence; series mostly up to 66.7 µM.
Experimental: NIH Molecular Libraries Probe Production Centers Network [MLPCN] NIH Chemical Genomics Center [NCGC] MLPCN Grant: 1R03MH084827-01 Assay Submitter (PI): Tom Misteli NCGC Assay Overview: Clk4 (Invitrogen, cat# PV3839) was assayed using ATP and the RS repeat peptide (AnaSpec cat # 61722) as substrates. Following the Clk4 reaction, the remaining ATP levels were detected using Promega Kinase-Glo technology wherein the remaining ATP from the kinase reaction is detected using Ultra-Glo luciferase and D-luciferin which generates a bioluminescence signal from the ATP. The positive control for the assay was TG003 (Sigma-Aldrich, cat# 300801-52-9) which has been described as an inhibitor of Clk 4[1].
NCGC Assay Protocol Summary: Two uL/well of substrate-buffer solution (100 uM RS peptide, 1 uM ATP, 25 mM Tris pH7.5, 10 mM MgCl2, 0.5 mM EGTA, 2.5 mM DTT, 0.01% Triton X-100 final concentration) was dispensed into 1536-well, assay plates (Greiner, solid white medium-binding plates) with Aurora Discovery BioRAPTR Flying Reagent Dispenser (FRD; Beckton-Dickenson). Using a Kalypsys pin tool equipped with a 1536-pin tool, 23 nL of compound solution was transferred to the assay plate. One uL/ well Clk4-buffer solution (25 nM Clk4, 25 mM Tris pH 7.5, 10 mM MgCl2, 0.5 mM EGTA, 2.5 mM DTT, 0.01% Triton X-100, final concentrations) was then added using the FRD yielding a total kinase reaction volume of 3 uL/ well. After 4.5 hours of room temperature incubation, 3 uL Kinase-Glo reagent was added for a final assay volume of 6 uL/ well. Luminescence was detected with the ViewLux plate reader (Perkin Elmer, Waltham, MA) after 5 min incubation using a 5 second exposure time and 2x binning.
Potency means the concentration at half of the fitted maximal effect.

Sequence of Dual specificity protein kinase CLK4 (Homo sapiens) (Q9HAZ1 whole entry, looked up): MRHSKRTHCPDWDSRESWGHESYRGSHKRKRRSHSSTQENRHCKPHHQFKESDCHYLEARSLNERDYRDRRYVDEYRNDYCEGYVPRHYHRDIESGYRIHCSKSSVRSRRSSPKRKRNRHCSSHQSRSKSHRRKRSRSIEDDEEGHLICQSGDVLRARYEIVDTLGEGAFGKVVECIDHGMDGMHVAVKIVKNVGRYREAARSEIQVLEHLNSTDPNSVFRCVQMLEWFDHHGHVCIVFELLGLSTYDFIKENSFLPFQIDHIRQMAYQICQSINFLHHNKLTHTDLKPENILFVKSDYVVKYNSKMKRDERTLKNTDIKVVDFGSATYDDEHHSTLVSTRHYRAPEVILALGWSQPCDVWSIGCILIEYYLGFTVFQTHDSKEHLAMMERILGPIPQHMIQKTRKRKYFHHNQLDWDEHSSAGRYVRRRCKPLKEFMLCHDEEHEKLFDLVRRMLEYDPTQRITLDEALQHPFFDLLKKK

SMILES	Potency
COc1ccccc1CNc1ncnc2ccc(-c3cccc(NS(C)(=O)=O)c3)cc12	11.2 µM (active)
CN(C)c1ccc(-c2cc(N(C)Cc3ccco3)ncn2)cc1	25.1 µM (active)
COc1cccc(-c2ccc3ncnc(N4CCNCC4)c3c2)c1	1.78 µM (active)
COc1ccc(Oc2ncc3nc(-c4ccc(F)cc4)c(=O)n(CCC#N)c3n2)cc1	inactive
CN1CCN(c2ncc3nc(-c4cn(C)c5ccccc45)c(=O)n(C[C@H]4CCCO4)c3n2)CC1	inactive
O=c1c(CCc2ccccc2)nc2cnc(N3CCNCC3)nc2n1-c1ccccc1	inactive
CCNc1ncc2nc(-c3ccc(OC)cc3)c(=O)n(C)c2n1	inactive
COc1ccccc1CNc1ncncc1-c1ccc2c(c1)OCO2	2.24 µM (active)
COc1cccc(-c2nc(N(C)C)c3ccccc3n2)c1	11.2 µM (active)
Cn1cc(-c2nc3cnc(N4CCNCC4)nc3n(C3CC3)c2=O)c2ccccc21	inactive
COc1ccc2[nH]cc(CCNc3cc(-c4ccccc4OC)ncn3)c2c1	12.6 µM (active)
COc1cccc(Nc2ncc3ncc(=O)n(Cc4ccc(F)cc4)c3n2)c1	3.98 µM (active)
COc1ccc(-n2c(=O)c(-c3cccs3)nc3cnc(N4CCN(C)CC4)nc32)cc1	inactive
COc1ccc2[nH]cc(CCNc3ncnc4ccc(-c5cccc(C#N)c5)cc34)c2c1	12.6 µM (active)
CCNc1ncc2nc(CCc3ccccc3)c(=O)n(C3CC3)c2n1	inactive
O=c1c(CCc2ccccc2)nc2cncnc2n1Cc1ccccc1	inactive
CN(Cc1ccco1)c1ncnc2ccc(-c3cccc(NS(C)(=O)=O)c3)cc12	7.08 µM (active)
COc1cccc(-c2ccc3ncnc(NCc4ccc(OC)cc4OC)c3c2)c1	35.5 µM (active)
COc1cccc(Nc2ncc3nc(-c4cccs4)c(=O)n(C[C@H]4CCCO4)c3n2)c1	inactive
CN(C)c1ccc(-c2nccc(NCc3cccs3)n2)cc1	8.91 µM (active)

SMILES	Potency
COCCn1c(=O)c(CCc2ccccc2)nc2cnc(N(C)C)nc21	inactive
CN(C)C(=O)c1ccc(-c2nc(N3CCOCC3)c3ccccc3n2)cc1	inactive
COc1ccc2[nH]cc(CCNc3ncnc4ccc(-c5ccoc5)cc34)c2c1	0.794 µM (active)
Cc1cnc(CNc2ncnc3ccc(-c4ccc(N(C)C)cc4)cc23)cn1	8.91 µM (active)
COc1ccc(-c2nc3cnc(N4CCOCC4)nc3n(-c3ccc(OC)cc3)c2=O)cc1	inactive
COCCn1c(=O)c(-c2cccc(C#N)c2)nc2cnc(OCc3ccccc3)nc21	inactive
COc1ccc(Oc2ncc3nc(-c4ccc(F)cc4)c(=O)n(C[C@H]4CCCO4)c3n2)cc1	inactive
O=c1c(CCc2ccccc2)nc2cnc(Nc3ccccc3)nc2n1C[C@H]1CCCO1	inactive
FC(F)(F)c1ccccc1-c1nc(NCc2cccnc2)c2ccccc2n1	inactive
CN1CCN(c2ncc3nc(CCc4ccccc4)c(=O)n(CCc4ccccc4)c3n2)CC1	inactive
Cc1nc2cnc(N3CCN(C)CC3)nc2n(CCc2ccccc2)c1=O	inactive
COc1ccccc1CNc1ncncc1-c1ccccc1C(F)(F)F	inactive
COc1cccc(-c2cncnc2NCc2ccccc2OC)c1	14.1 µM (active)
COc1cccc(-c2ccc3ncnc(NCc4cnc(C)cn4)c3c2)c1	3.16 µM (active)
COc1ccccc1CNc1ccnc(-c2cccnc2)n1	28.2 µM (active)
CN(Cc1ccco1)c1nc(-c2ccccc2C(F)(F)F)nc2ccccc12	20 µM (active)
CN(Cc1ccco1)c1cc(-c2ccc3c(c2)OCO3)ncn1	2 µM (active)
COc1ccc2[nH]cc(CCNc3ncncc3-c3ccc4c(c3)OCO4)c2c1	8.91 µM (active)
CN(C)c1nc(-c2cccc(C#N)c2)nc2ccccc12	15.8 µM (active)
Cc1cnc(CNc2ncnc3ccc(-c4ccccc4Cl)cc23)cn1	15.8 µM (active)
